This note sets out measurements from PubChem BioAssay (NCATS).

Molecules are shown by their SMILES. Results filed as inconclusive are left out. The source made the active and inactive calls. Unless noted, the call rests on the fitted dose curve; in most records, active means well fitted curve in the direction sought with a large enough effect; inconclusive means small, poorly fitted or top-dose-only effect, or another doubt; inactive means no such curve, though single readings can be large; an effect the other way counts as inactive or inconclusive.

A short description of experiment [1]: S16 Schwann cell PMP22 intronic element firefly luciferase assay (AID 624032). Further: nearly all actives have a fitted effect of over 30% in size. In short, it runs like this:
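Rat S16 Schwann cells stably carrying firefly luciferase driven by a PMP22 intronic element, in 10% FBS, treated 24 h at 37 C. ONE-Glo luminescence normalized to PTC124 control and DMSO (0%); curves classed by r2, magnitude and activity.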

Experiment [2] is described as follows: S16 Schwann cell PMP22 intronic element beta-lactamase assay (AID 624044; calls by dose curve; further: nearly all actives have a fitted effect of over 15% in size). In short, it runs like this:
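Beta-lactamase reporter under a PMP22 intronic regulatory element in stable S16 rat Schwann cells; 24 h compound exposure. 460 nm blue signal normalized between DMSO (0%) and potassium clavulanate, with 535 nm FRET tracking viability; curves classed by r2 and response.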

The test system of the next experiment is 3D7. In words: qHTS profiling for inhibitors of Plasmodium falciparum proliferation (AID 504749). Further: nearly all actives have a fitted effect of over 60% in size. Further: potency means the concentration at half of the fitted maximal effect. The conditions noted are these: P. falciparum in erythrocytes, SYBR Green DNA, 72 h; series mostly up to 12.8 µM. In short, it runs like this: (§1)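 Each compound contacts P. falciparum-infected red blood cells for 72 h at 37 C; lysis buffer (Tris, EDTA, saponin, Triton X, SYBR Green I) is added and fluorescence measured next morning; values normalized to controls.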
On the technique in general: Quantitative high-throughput screening tests each substance at several concentrations.

Another experiment relates to AA1029. The description is as above. The settings on record: P. falciparum in erythrocytes, SYBR Green DNA, 72 h; series mostly up to 12.8 µM. Summed up: as §1
The next experiment deals with CP194. Described as above. The settings on record: P. falciparum in erythrocytes, SYBR Green DNA, 72 h; series mostly up to 12.8 µM. Summed up: as §1
The test system of the next experiment is CP203. The description is as above. The settings on record: P. falciparum in erythrocytes, SYBR Green DNA, 72 h; series mostly up to 12.8 µM. Summed up: as §1
The next experiment deals with CP211. The experiment is described as above. The conditions noted are these: P. falciparum in erythrocytes, SYBR Green DNA, 72 h; series mostly up to 12.8 µM. Summed up:
as §1

Another experiment deals with CP215. The description is as above. The conditions noted are these: P. falciparum in erythrocytes, SYBR Green DNA, 72 h; series mostly up to 28.7 µM. In short, it runs like this:
as §1

For another experiment, the system named is CP260. Described as above. The settings on record: P. falciparum in erythrocytes, SYBR Green DNA, 72 h; series mostly up to 12.8 µM. In short, it runs like this:
as §1

Another experiment concerns CP266. The description is as above. The settings on record: P. falciparum in erythrocytes, SYBR Green DNA, 72 h; series mostly up to 28.7 µM. In short, it runs like this:
as §1

Another experiment deals with CP297. The experiment is described as above. The settings on record: P. falciparum in erythrocytes, SYBR Green DNA, 72 h; series mostly up to 12.8 µM. Summed up: as §1
For another experiment, the system named is CP315. Described as above. The settings on record: P. falciparum in erythrocytes, SYBR Green DNA, 72 h; series mostly up to 12.8 µM. Summed up:
as §1

Another experiment concerns DIV14. Described as above. The conditions noted are these: P. falciparum in erythrocytes, SYBR Green DNA, 72 h; series mostly up to 12.8 µM. Summed up: as §1
The next experiment relates to DIV17. The experiment is described as above. The settings on record: P. falciparum in erythrocytes, SYBR Green DNA, 72 h; series mostly up to 12.8 µM. Summed up: as §1
For another experiment, the system named is GB4. The experiment is described as above. The settings on record: P. falciparum in erythrocytes, SYBR Green DNA, 72 h; series mostly up to 12.8 µM. In short, it runs like this: as §1
A further experiment concerns ICS. The description is as above. The settings on record: P. falciparum in erythrocytes, SYBR Green DNA, 72 h; series mostly up to 12.8 µM. In short, it runs like this:
as §1

A further experiment relates to P93_24. The description is as above. The settings on record: P. falciparum in erythrocytes, SYBR Green DNA, 72 h; series mostly up to 12.8 µM. In short, it runs like this:
as §1

The subject of another experiment is PAD. Described as above. The conditions noted are these: P. falciparum in erythrocytes, SYBR Green DNA, 72 h; series mostly up to 12.8 µM. Summed up: as §1
A further experiment concerns TAB109. The description is as above. The conditions noted are these: P. falciparum in erythrocytes, SYBR Green DNA, 72 h; series mostly up to 12.8 µM. Summed up: as §1
The subject of another experiment is W2. The description is as above. The settings on record: P. falciparum in erythrocytes, SYBR Green DNA, 72 h; series mostly up to 12.8 µM. In short, it runs like this:
as §1

`CC1(C)O[C@@H]2C[C@H]3[C@H]4C[C@H](F)C5=CC(=O)C=C[C@@]5(C)[C@@H]4[C@H](O)C[C@]3(C)[C@]2(C(=O)CO)O1`: the Potency entry (in experiment [1]; in the experiment on 3D7; in the experiment with AA1029; in the experiment with CP194; in the experiment with CP203; with CP211) was “inactive” in each case. The Potency result in the experiment on CP215, in the experiment on CP260, in the experiment with CP266, with CP297, with CP315 and with DIV14 was “inactive” throughout. Further, the Potency result in the experiment on DIV17, in the experiment on GB4, in the experiment on ICS, in the experiment on P93_24, in the experiment with PAD and in the experiment with TAB109 was “inactive” in each case. The Potency result in the experiment with W2 was “inactive”. Besides, the result in experiment [2] was inactive.

As for `NC(N)=NC[C@@H]1COC2(CCCCC2)O1`, the Potency entry (in [1]; in the experiment on 3D7; in the experiment with AA1029; in the experiment on CP194; in the experiment on CP203; in the experiment on CP211) was “inactive” each time. Also, the Potency result with CP215, in the experiment on CP260, in the experiment with CP266, in the experiment on CP297, in the experiment with CP315 and in the experiment with DIV14 was “inactive” in each case. The Potency result in the experiment on GB4, in the experiment with ICS, in the experiment with P93_24, in the experiment on PAD, in the experiment with TAB109 and in the experiment on W2 was “inactive” each time. In addition, the molecule was classed as inactive in experiment [2].

With `CC(=O)Nc1c(I)c(C(=O)N[C@H]2[C@@H](O)[C@H](O)[C@H](CO)O[C@@H]2O)c(I)c(N(C)C(C)=O)c1I`, the Potency entry (in experiment [1]; with 3D7; in the experiment on AA1029; with CP194; in the experiment on CP203; with CP211) was “inactive” each time. Moreover, the Potency entry in the experiment on CP215, in the experiment with CP260, in the experiment with CP266, in the experiment on CP297, with CP315 and in the experiment with DIV14 was “inactive” in each case. The Potency entry in the experiment on DIV17, in the experiment with GB4, in the experiment on ICS, in the experiment on P93_24, in the experiment with PAD and with TAB109 was “inactive” throughout. Further, in the experiment on W2, the Potency result is “inactive”. Moreover, the molecule was classed as inactive in experiment [2].

With `O=C(O)/C=C\c1ccc(Cn2ccnc2)cc1`, the Potency entry (in experiment [1]; in the experiment on 3D7; in the experiment on AA1029; with CP194; with CP203; in the experiment on CP211) was “inactive” each time. The Potency entry with CP215, with CP260, in the experiment on CP297, with CP315, in the experiment with DIV14 and in the experiment on DIV17 was “inactive” in each case. For the same molecule, the Potency entry with GB4, with ICS, with P93_24, in the experiment with PAD, with TAB109 and in the experiment on W2 was “inactive” throughout. In experiment [2], the call was inactive.

In the case of `COCCc1ccc(OC[C@H](O)CNC(C)C)cc1`, the Potency result (in experiment [1]; in the experiment on 3D7; in the experiment with AA1029; in the experiment with CP194; in the experiment on CP203; in the experiment with CP211) was “inactive” each time. In addition, the Potency entry in the experiment with CP215, in the experiment on CP260, in the experiment with CP266, in the experiment on CP297, with CP315 and with DIV14 was “inactive” throughout. Further, the Potency result in the experiment with DIV17, with GB4, with ICS, in the experiment on P93_24, in the experiment with PAD and in the experiment with TAB109 was “inactive” in each case. Besides, the Potency result with W2 was “inactive”. The molecule was classed as inactive in [2].

Turning to `CCN(CC)CC#CCOC(=O)[C@@](O)(c1ccccc1)C1CCCCC1`, the Potency result (in experiment [1]; with CP203; with CP215; in the experiment with CP266; with CP315) was “inactive” throughout. The outcome in experiment [2] was inactive. Further, the Potency in the experiment on DIV14 is 7.57 µM (active); in the experiment on DIV17 it was 4.78 µM (active); in the experiment on W2 it was 5.36 µM (active).

With `C[C@@H]1COc2c(N3CCN(C)CC3)c(F)cc3c(=O)c(C(=O)O)cn1c23`, the Potency entry (in experiment [1]; in the experiment with 3D7; with AA1029; in the experiment on CP194; in the experiment with CP203; with CP211) was “inactive” in each case. The Potency result with CP215, in the experiment with CP266, with CP297, in the experiment with CP315, in the experiment with DIV14 and with DIV17 was “inactive” each time. Also, the Potency entry in the experiment on GB4, in the experiment with ICS, in the experiment with P93_24, with PAD and in the experiment on TAB109 was “inactive” throughout.

With `CN(C)[C@H]1C(=O)C(C(=O)NCN2CCCC2)=C(O)[C@]2(O)C(=O)C3=C(O)c4c(O)cccc4[C@@](C)(O)[C@H]3C[C@@H]12`, the result in experiment [2] was inactive. Further, the Potency result with 3D7, with AA1029, with CP194, in the experiment with CP203, in the experiment on CP211 and in the experiment on CP215 was “inactive” throughout. Further, the Potency result with CP260, in the experiment on CP266, in the experiment on CP297, with CP315, in the experiment on DIV14 and with DIV17 was “inactive” each time. Besides, the Potency entry with GB4, in the experiment on ICS, with P93_24, in the experiment on PAD, in the experiment with TAB109 and in the experiment with W2 was “inactive” in each case.

Regarding `C[C@@H](C(=O)O)c1ccc(C(=O)c2cccs2)cc1`, the Potency result (in experiment [1]; in the experiment on 3D7; in the experiment on AA1029; in the experiment on CP194; in the experiment with CP203; in the experiment on CP211) was “inactive” throughout. Also, the Potency entry in the experiment with CP215, with CP260, in the experiment on CP297, in the experiment with CP315, with DIV14 and in the experiment on DIV17 was “inactive” throughout. Further, the Potency entry with GB4, in the experiment with ICS, in the experiment on P93_24, in the experiment on PAD, with TAB109 and in the experiment on W2 was “inactive” each time. The molecule was classed as inactive in [2].
